Eya2 inh: inhibitors of human Eya2 phosphatase activity | O00167 | hit rate 0.006% among 330,000 | recombinant Eya2, OMFP fluorescence dephosphorylation (OMFP is methylfluorescein phosphate) | AID 488837 | Potency, µM (doses to about 76.9 µM), without a hit: at the highest dose activity, negative = inhibition, most hits filed as inhibitors; also: % is scaled to controls: 0 for no effect and ±100 for the full control effect
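Eya2 (0.2 uM) preincubated 10 min at ambient with compound, then OMFP substrate added at 50 uM; 10 min reaction in 50 mM HEPES pH 7.5, 50 mM NaCl, 5 uM MgCl2, 0.05% BSA, 1 mM DTT. Fluorescence read at Ex 485/Em 525 nm.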
TSG101-PTAP inh: blocks PTAP/TSG101 interaction to inhibit HIV-1 budding; Fluorescence polarization, FITC-PTAP peptide / Tsg101 binding; 340,000 tested, under 10 active; AID 493005; Potency, µM (highest dose often 115 µM), for inactives: at the top dose activity change, negative = inhibition, most hits filed as inhibitors; active = well fitted inhibition curve with a large enough effect in the main read-out, with a control signal flat, not every such curve was filed as active; inconclusive = small, poorly fitted or top-dose-only effect, or effect the other way, or a change in a side signal; inactive = no such curve, though single readings can be large or run the other way; also: % of control where 0% means no effect
Target sequence (Q99816 whole entry, looked up): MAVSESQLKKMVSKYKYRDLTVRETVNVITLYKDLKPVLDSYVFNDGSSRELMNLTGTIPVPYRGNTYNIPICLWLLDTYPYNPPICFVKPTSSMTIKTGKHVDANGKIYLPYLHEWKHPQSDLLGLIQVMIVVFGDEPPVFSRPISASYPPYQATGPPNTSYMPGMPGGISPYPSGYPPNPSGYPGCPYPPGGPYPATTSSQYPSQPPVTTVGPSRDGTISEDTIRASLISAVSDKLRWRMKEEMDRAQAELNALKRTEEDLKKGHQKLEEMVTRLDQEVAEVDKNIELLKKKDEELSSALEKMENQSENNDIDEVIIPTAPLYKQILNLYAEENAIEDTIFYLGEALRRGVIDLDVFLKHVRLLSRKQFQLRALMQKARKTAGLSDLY
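FP read-out: FITC-PTAP peptide, 50 nM final, binding Tsg101 binding domain, 10 uM final; 20 min, r.t.; 10 mM HEPES pH 7.5, 0.15 M NaCl, 0.01% Tween 20, 3 mM EDTA, 0.1 mM TCEP.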
USP2a block: USP2a (human) protease inhibition; O75604; USP2 core, Ub-CHOP2 coupled fluorogenic reporter, 485/531; Potency, µM (titrated, usually from 38.3 µM), without a hit: top-dose activity change, negative = inhibition, actives largely listed as inhibitors; hit rate 0.01% among 330,000;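 also: plate controls were DMSO wells for no effect and full inhibition by NEM control for full effect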
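USP2 core (10nM final) preincubated 30min RT with compound in 20mM Tris-HCl pH 8.0, 2mM CaCl2, 2mM beta-mercaptoethanol, 0.05% CHAPS; 25nM Ub-CHOP2 plus 25nM reporter substrate added, fluorescence (Ex485/Em531) read after 60min.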
ALOX12 inh: inhibitors of human 12S-lipoxygenase ALOX12; purified 12hLO, xylenol orange hydroperoxide absorbance; P18054; Potency, µM (top dose mostly 108 µM), without a hit: at the top dose activity change, negative = inhibition, most hits filed as inhibitors; AID 1671190; hit rate 1.1% among 580,000; also: % is scaled to controls: 0 for no effect and ±100 for the full control effect
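Hydroperoxide product was detected by ferrous iron/xylenol orange as the 573 to 405 nm absorbance ratio. Arachidonic acid at 40 uM (final) was turned over for 30 min at room temperature by 150 nM human 12hLO, pH 7.0 Hepes buffer, after 15 min compound preincubation.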
* marks the source's active call; other numbers are inactive results; ? = inconclusive; . = not tested or not shown; [ ] = remark or other dose. Hits are enriched below; roughly 1.1% of the tested compounds scored in any of these assays. Unless noted, calls follow the shape of the dose curve; as a rule, active = well fitted curve in the direction sought with a large enough effect; inconclusive = small, poorly fitted or top-dose-only effect, or another doubt; inactive = no such curve, though single readings can be large; an effect the other way counts as inactive or inconclusive. Potency is read from the fitted curve at half-maximal effect.

SMILES | Eya2 inh | TSG101-PTAP inh | USP2a block | ALOX12 inh
CCOC(=O)c1nc2ccccc2nc1NCC(C)c1ccccc1 (stereo unspecified) | . | . | . | -12%
O=C(CCc1ccc(O)cc1)N[C@H]1CC[C@H](Nc2nccc(-c3cccnc3)n2)C1 | . | . | . | -26%
O=C(C1CCCCC1)N1CCC2(CC1)NC(=O)N(c1cccc(F)c1)N2 | . | . | . | 1.4µM*
CCCCCC(=O)OCC | . | . | . | 1%[176 µM]
COc1cc(NC(=O)c2nccnc2C(=O)O)cc(OC)c1 | 4% | -2% | 0% | 4.5µM*
CCN(Cc1ccc(Cl)s1)C(=O)CCc1cccs1 | . | . | . | 41%
Oc1ccc(/C=N/N(c2ccccc2)c2ccccc2)c(O)c1O | 16% | . | -14% | 11µM*
O=C(CSc1oc(-c2ccccc2)nc1S(=O)(=O)c1ccc(Cl)cc1)c1ccccc1 | . | . | . | 7.9µM*
O=C1c2ccccc2C(=O)C1c1ccnc2ccccc12 | 3% | -4% | -2% | -4%
CC(C)CCNc1nc(-c2ccc(O)c(C(N)=O)c2)cs1 | . | . | . | 7.9µM*
CC(C)CNc1ccc2c(n1)C(C)(C(=O)Nc1cccnc1)CN(Cc1ccccc1)C2 (stereo unspecified) | . | . | . | 23%[176 µM]
Cn1c2c(c3cc(F)ccc31)CN(C(=O)Nc1cccc(Cl)c1)CC2 | . | . | . | 107%
O=C(c1cc(-c2ccc(F)cc2)nc2ccccc12)N1CCC(c2nc(C3CCOCC3)no2)C1 (stereo unspecified) | . | . | . | 9%
N#Cc1c(SCC(=O)Nc2nccs2)sc2c(O)cc(=O)[nH]c12 | -6% | -10% | -1% | ?
Cc1ccccc1-n1nnnc1C1(NC2CCCCC2)CCCC1 | . | . | . | 4%
O=C1CC(c2ccc(O)cc2)Oc2cc(O)cc(O)c21 (stereo unspecified) | 7% | -3% | 2% | ?
CC1Oc2ccc(NC(=O)c3ccc(F)cc3F)cc2CN(CCc2ccc(F)cc2)C1=O (stereo unspecified) | . | . | . | -10%
Cc1[nH]n(-c2ccc(F)cc2)c(=O)c1CCC(=O)Nc1ccc(C#N)cc1 | . | . | . | -48%
O=C(O)c1csc(-c2cccc(Cl)c2)n1 | -7% | -5% | 6% | -21%
O=C(O)CCCC(=O)Nc1ccc(OCc2nc3ccccc3s2)cc1 | -5% | 0% | -2% | ?
CC(=O)Nc1ccc(NS(=O)(=O)c2ccc3c(c2)oc(=O)n3C)cc1 | -4% | -2% | 1% | 8.9µM*
Cc1ccc(N2C(=O)CS(=O)C(c3ccccc3)C2=O)cc1C (stereo unspecified) | -2% | -1% | 1% | 22µM*
CCc1ccc(C(=O)N2CCC(C3CCNC3)CC2)cc1 (stereo unspecified) | . | . | . | -4%
CN1C[C@@H](NC(=O)CC(C)(C)CC(=O)O)C[C@H]1c1nc(-c2ccccc2)no1 | . | . | . | 126µM*
C/C(=N\Nc1nc(-c2ccccc2)cs1)c1cccs1 | -6% | -8% | 2% | 45µM*
SMILES | Eya2 inh | TSG101-PTAP inh | USP2a block | ALOX12 inh
Fc1cc(Br)ccc1NC(=S)NCc1cccs1 | . | . | . | 25µM*
c1cncc(-c2cc(-n3ccnc3)ncn2)c1 | . | . | . | 45µM*
Cc1ccc(NC(=O)CCC(=O)O)cc1F | 15% | -1% | 2% | -4%
O=C(NC(=S)NCc1ccc2c(c1)OCO2)c1ccccc1 | -3% | -3% | 2% | 16µM*
c1ccc(-c2nn3c(Cn4nnc5ccccc54)nnc3s2)cc1 | 5% | -8% | -1% | 14µM*
O=C1NCc2ccccc2CC12CCN(Cc1ccc(-c3ccccc3)cc1)C2 (stereo unspecified) | . | . | . | 40µM*
CCOc1ccc(NC(=O)c2c(NCc3cccs3)sc3c2CCCCC3)cc1 | . | . | . | -28%
Oc1ccc(/C=N/Nc2ccc3ccccc3c2)c(O)c1 | -1% | 2% | -1% | -24%
CN1CC(=O)N(C2CCCNCC2)Cc2c(NC3CCCCC3O)ncnc21 (stereo unspecified) | . | . | . | -23%[6.33 µM]
COc1ccc(S(=O)(=O)Nc2cc(SCC(=O)O)c(O)c3ccccc23)cc1 | 9% | -7% | 3% | ?
OC(c1ccco1)c1nc(-c2cccs2)cs1 (stereo unspecified) | . | . | . | 18µM*
CCn1c(CCCCc2n[nH]c(=S)n2CC)n[nH]c1=S | -20% | -13% | 2% | -28%
